Laboratory results taken from PubChem BioAssay AID1053205 (Broad Institute, 2014).
Measured potencies and affinities stand elsewhere. Records with an inconclusive call do not appear. Values without a mark were called inactive.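 How the source made its calls: active means compounds lowering the FRET ratio whose fitted half-maximal concentration is at most twice their top tested dose; inconclusive means flat partial drop between 30 and 70 percent, or bad fit; inactive means the rest.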

target: Voltage-dependent L-type calcium channel subunit alpha-1D (Homo sapiens) (UniProt Q01668); assay: inhibitors of CaV1.3 ICDI-IQ binding, dose response, cell-based, HEK293, YFP-IQ/CFP-ICDI FRET, cherry-picks (AID 1053205); conditions: HEK293 YFP-IQ/CFP-ICDI FRET ratio, 10 min; series mostly up to 35 µM; FRET change, negative = inhibition: at the top concentration;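 further: 0% = median of neutral control wells and -100% = median of positive control wells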
Sequence (Q01668 whole entry, looked up): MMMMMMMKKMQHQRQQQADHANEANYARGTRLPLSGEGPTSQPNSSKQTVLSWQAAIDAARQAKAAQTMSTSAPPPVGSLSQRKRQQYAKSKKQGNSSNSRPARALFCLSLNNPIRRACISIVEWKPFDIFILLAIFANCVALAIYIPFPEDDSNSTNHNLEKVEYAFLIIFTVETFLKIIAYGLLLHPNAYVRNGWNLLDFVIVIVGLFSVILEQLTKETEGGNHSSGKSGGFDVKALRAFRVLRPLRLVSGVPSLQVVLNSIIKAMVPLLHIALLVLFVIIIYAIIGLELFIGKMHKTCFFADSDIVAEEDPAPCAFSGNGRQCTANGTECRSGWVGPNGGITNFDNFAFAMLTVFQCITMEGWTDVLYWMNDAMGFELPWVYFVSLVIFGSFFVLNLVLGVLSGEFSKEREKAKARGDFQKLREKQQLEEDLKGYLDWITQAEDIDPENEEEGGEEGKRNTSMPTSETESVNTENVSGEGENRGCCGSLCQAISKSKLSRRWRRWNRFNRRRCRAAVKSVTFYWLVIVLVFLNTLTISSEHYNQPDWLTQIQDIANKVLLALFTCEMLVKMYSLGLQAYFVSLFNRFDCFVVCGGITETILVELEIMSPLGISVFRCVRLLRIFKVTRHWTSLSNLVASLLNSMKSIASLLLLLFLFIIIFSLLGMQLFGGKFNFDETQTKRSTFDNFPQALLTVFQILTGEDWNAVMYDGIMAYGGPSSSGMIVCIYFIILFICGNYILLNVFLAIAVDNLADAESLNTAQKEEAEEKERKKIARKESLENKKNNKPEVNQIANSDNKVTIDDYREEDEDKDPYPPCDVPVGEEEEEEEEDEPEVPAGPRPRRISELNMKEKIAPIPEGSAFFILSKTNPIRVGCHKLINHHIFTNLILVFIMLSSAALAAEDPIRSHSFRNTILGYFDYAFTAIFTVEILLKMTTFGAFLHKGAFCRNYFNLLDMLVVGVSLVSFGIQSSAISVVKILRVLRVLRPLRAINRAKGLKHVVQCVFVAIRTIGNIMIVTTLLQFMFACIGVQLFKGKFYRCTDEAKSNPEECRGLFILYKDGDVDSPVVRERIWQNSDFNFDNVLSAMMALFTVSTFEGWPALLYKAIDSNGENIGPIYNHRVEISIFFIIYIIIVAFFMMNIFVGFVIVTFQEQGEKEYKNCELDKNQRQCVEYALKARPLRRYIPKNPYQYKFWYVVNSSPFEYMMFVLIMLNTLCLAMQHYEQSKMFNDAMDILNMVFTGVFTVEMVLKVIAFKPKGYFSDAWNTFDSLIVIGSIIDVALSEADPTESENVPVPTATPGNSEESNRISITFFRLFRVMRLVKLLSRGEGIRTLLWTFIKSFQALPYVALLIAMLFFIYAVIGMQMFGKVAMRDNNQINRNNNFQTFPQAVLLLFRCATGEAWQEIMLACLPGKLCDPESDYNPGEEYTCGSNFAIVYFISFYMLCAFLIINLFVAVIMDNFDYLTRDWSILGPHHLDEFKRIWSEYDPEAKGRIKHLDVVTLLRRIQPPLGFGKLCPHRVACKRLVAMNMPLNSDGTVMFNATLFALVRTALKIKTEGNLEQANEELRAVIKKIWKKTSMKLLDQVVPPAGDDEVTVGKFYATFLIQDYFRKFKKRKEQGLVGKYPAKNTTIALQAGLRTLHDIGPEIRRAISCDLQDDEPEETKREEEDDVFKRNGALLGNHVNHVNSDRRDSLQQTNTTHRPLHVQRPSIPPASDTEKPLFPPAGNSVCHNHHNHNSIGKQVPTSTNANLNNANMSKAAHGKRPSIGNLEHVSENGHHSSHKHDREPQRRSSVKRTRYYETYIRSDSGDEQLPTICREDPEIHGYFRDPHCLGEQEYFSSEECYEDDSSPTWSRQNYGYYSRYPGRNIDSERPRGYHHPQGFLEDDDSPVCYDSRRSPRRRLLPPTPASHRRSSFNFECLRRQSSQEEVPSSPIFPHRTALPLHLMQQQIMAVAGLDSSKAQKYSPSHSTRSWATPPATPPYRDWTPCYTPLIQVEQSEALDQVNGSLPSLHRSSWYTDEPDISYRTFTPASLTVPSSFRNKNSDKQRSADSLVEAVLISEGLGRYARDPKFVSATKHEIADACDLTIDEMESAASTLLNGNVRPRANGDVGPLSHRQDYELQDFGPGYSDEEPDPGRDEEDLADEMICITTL

Compound	FRET change, negative = inhibition
Cc1cc2c(C)cc(=O)oc2c2c1NCCC2	451%
Cc1c(C(=O)NCc2cccc([N+](=O)[O-])c2)sc(=O)n1Cc1cccc(F)c1	-14.7%
CCCOc1c(Br)cc(C2C3=C(CCCC3=O)N(C)C3=C2C(=O)CCC3)cc1OC	109% [at 16 µM]
Cc1cc(OC(=O)c2ccccc2Cl)ccc1N1C(=O)CCC1=O	7.19%
CC(=O)c1cc2ccc(O)cc2oc1=O	317%
CC(C)C(=O)Nc1sc2c(c1C(N)=O)CCN(Cc1ccccc1)C2	96.8%
Nn1c(SCC(=O)N2CCCC2)nnc1-c1cccs1	-7.59%
N#CC1=C(N)OC2=C(C(=O)CCC2)C1c1cc2c(cc1Br)OCO2 (stereo unspecified)	-32.1%
CCN(CC)Cc1c(O)c(Cl)cc2c(C)cc(=O)oc12	3.23%
CC1=C(C(=O)N2CCN(c3cc(C)ccc3C)CC2)C2(CCCCC2)OC1=O	9.6%
Cc1oc(/N=C/c2ccc(F)cc2)c(C#N)c1C	8.86%
COc1ccc(C2CC(c3cccs3)=NN2c2nc(C)c(C(C)=O)s2)cc1OC (stereo unspecified)	473%
O=C(O)C1=CC[C@@H](c2ccc(Cl)cc2)N(S(=O)(=O)c2ccc(Cl)cc2)[C@H]1c1ccc(F)cc1	4.82%
Cc1cccn2c(=O)c3cc(C(=O)NCc4ccco4)c(=N)n(CCc4ccccc4)c3nc12	178% [at 16 µM]
O=c1[nH]c(=O)c2nc(-c3ccc(Cl)cc3)cnc2[nH]1	201%
CCCCn1nc(NC(=O)c2cccs2)c2cc3cc(OC)ccc3nc21	490%
Cc1cc(=O)oc2cc(OC(=O)c3cncc(Br)c3)ccc12	-2.73%
CNNC(=S)NC1CC2CC1C1C=CCC21 (stereo unspecified)	4.34%

Compound	FRET change, negative = inhibition
Cn1cccc1/C=N/NC(=O)c1sc2cc(Cl)ccc2c1Cl	81.4%
CCN(CC)CCN1C2=C(C(=O)CC(C)(C)C2)C(c2cccc(F)c2)C2=C1CC(C)(C)CC2=O	177%
CCOC(=O)c1cc2c(=O)n3ccccc3nc2n(C(C)C)c1=NC(=O)c1ccco1	208% [at 8 µM]
CCOc1ccc2nc(NCCNC(=O)CC)c(C#N)cc2c1	426%
Cc1cc(-c2nc3cccnc3s2)ccc1NS(=O)(=O)c1cccs1	91.9%
O=C(Nc1ccc2c(c1)OCCO2)c1ccc(NC(=O)C2CCCO2)cc1 (stereo unspecified)	145%
O=C(NS(=O)(=O)c1ccc(Cl)s1)c1ccccc1	74.7%
CCC(C)n1c(=N)c(C#N)cc2c(=O)n3cc(C)ccc3nc21 (stereo unspecified)	176%
c1ccc(-c2cn3nc4c(nc3n2)CCCC4)cc1	478%
Cc1ccc(O)c(NC(=S)NC(=O)COc2ccc(Br)cc2)c1	-15.2%
Nc1nc(-c2cc(O)ccc2[N+](=O)[O-])cc(-c2ccccc2)c1[N+](=O)[O-]	191% [at 16 µM]
CCOC(=O)c1cc(-c2ccccc2)sc1NC(=O)CSc1nnc(N)s1	29.3%
Cc1nc(CCNC(=O)Cc2ccc(Cl)cc2)cs1	-11.5%
COc1ccc(CNC(=O)c2sc(=O)n(Cc3ccc(C)cc3)c2C)cc1OC	4.95% [at 8 µM]
CSc1ccc(Cl)c(C(=O)N2CCOc3ccccc32)c1	13.8%
COCCNC(=S)N/N=C/c1ccc(-c2ccc([N+](=O)[O-])cc2)o1	399%
O=C(CCc1c[nH]c2ccccc12)OCC(=O)c1ccccc1	-6.7%
Cc1ccc(S(=O)(=O)c2cc3c(=O)n4ccccc4nc3n(C)c2=N)cc1	187%
